# Assay results published in PubChem BioAssay.
# Test system: Human papillomavirus type 1a E7 protein (residues 1-88)
# Assay: HPV1a E7 small-molecule binders, primary screen, biochemical, small-molecule microarray, residues 1-88, 635 nm (AID 1129)
# Details: small-molecule microarray binding, fluorescence 635 nm; higher = more signal
row,Structure (SMILES),composite z-score
1,O=C1[C@H]2[C@H]3[C@H](O)[C@H](O)CC(=NOCc4ccccc4)[C@@H]3CC[C@H]2C(=O)N1C[C@@H]1CCCO1,-0.182
2,CC(=O)OC[C@H]1O[C@H](C#Cc2ccccc2)C=C[C@@H]1OC(C)=O,0.262
3,CCOC(=O)[C@H](CC(C)C)NC(=O)CCC1CC(OC(=O)NCCc2ccc(F)cc2)CC2(CCCC(COC(=O)NCCOc3ccccc3)O2)O1 (stereo not given in full),0.698
4,C#CCCCON=C1C[C@@H](O)[C@@H](O)[C@@H]2[C@@H]3C(=O)N(CC)C(=O)[C@@H]3CC[C@@H]12,0.63
5,CC(C)=CCCC(C)=CCON=C1C[C@@H](O)[C@@H](O)[C@@H]2[C@@H]3C(=O)N(c4cccc(Oc5ccccc5)c4)C(=O)[C@@H]3CC[C@@H]12,0.929
6,O=C1[C@H]2[C@H]3[C@H](O)[C@H](O)CC(=NOC[C@@H](O)COCc4ccco4)[C@H]3CC[C@H]2C(=O)N1C[C@@H]1CCCO1,0.225
7,CC(CCN1CCc2nc(-c3ccccc3)c(-c3ccccc3)cc2C1)=NOC[C@@H](O)[C@H]1O[C@@H]2OC(C)(C)O[C@@H]2[C@H]1O,0.94
8,CCOC(=O)[C@H](CC(C)C)NC(=O)CCC1CC(OC(=O)NCc2ccc3c(c2)OCO3)CC2(CCCC(COC(=O)NCCCN3CCCC3=O)O2)O1 (stereo not given in full),1.15

# Target: Focal adhesion kinase 1 (Homo sapiens) (UniProt Q05397)
# Sequence (Q05397 whole entry, looked up): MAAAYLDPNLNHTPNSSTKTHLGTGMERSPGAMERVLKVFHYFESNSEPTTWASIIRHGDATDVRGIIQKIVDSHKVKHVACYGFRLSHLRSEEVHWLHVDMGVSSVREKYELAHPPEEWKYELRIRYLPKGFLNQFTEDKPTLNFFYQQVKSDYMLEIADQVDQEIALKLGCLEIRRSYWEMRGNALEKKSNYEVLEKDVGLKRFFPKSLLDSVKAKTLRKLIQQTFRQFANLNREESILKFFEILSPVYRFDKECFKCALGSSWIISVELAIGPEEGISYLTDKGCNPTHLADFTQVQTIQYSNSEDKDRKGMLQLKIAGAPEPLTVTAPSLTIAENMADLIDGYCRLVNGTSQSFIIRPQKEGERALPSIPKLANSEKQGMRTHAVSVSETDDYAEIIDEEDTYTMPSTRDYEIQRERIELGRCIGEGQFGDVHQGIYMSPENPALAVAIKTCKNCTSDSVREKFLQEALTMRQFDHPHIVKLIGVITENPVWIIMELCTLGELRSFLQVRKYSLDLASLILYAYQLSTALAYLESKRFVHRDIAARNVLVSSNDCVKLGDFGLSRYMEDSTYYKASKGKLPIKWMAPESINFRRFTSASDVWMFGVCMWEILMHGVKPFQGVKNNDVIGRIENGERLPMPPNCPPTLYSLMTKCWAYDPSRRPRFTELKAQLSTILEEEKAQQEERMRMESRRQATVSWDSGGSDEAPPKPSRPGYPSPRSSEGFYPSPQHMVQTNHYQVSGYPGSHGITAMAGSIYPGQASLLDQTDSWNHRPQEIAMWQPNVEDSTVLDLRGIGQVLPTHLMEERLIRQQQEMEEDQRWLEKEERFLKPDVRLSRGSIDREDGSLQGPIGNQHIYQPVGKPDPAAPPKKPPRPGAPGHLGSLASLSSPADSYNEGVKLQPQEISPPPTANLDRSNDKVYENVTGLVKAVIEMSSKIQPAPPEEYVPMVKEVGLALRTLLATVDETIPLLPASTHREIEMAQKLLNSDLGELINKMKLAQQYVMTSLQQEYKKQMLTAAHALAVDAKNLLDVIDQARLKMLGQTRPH
# Assay: PTK2 protein binding on printed compound slides – biochemical, small-molecule microarray, 635/667 nm fluorescence, BSA, DTT, primary screen (AID 1130);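 also: composite of spot emission at 667 nm and signal to noise over triplicate slides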
# Details: 635 nm fluorescence, higher = more signal
row,Structure (SMILES),composite z-score
1,O=C1[C@H]2[C@H]3[C@H](O)[C@H](O)CC(=NOC[C@@H](O)COCc4ccco4)[C@@H]3CC[C@H]2C(=O)N1C[C@@H]1CCCO1,-0.288
2,CC(C)=NOC[C@@H](C)[C@H](OCc1ccccc1)C(C)C,-0.15
3,C=CC[C@@H]1C=C[C@H](ON=C(C)CCN2CCc3nc(-c4ccccc4)c(-c4ccccc4)cc3C2)[C@@H](CO)O1,-0.372
4,CC(=O)OC[C@H]1OC(ON=CC[C@@H]2C=C[C@H](OC(C)=O)[C@@H](COC(C)=O)O2)[C@H](OC(C)=O)[C@@H](OC(C)=O)[C@@H]1OC(C)=O (stereo not given in full),0.282
5,CON=CC[C@@H]1C=C[C@H](OC(C)=O)[C@@H](COC(C)=O)O1,0.538
6,COC(=O)CC=C[C@@H](C)[C@@H](C=NO[C@@H]1O[C@H](COC(C)=O)[C@@H](OC(C)=O)[C@H](OC(C)=O)[C@H]1OC(C)=O)OC,0.107
7,COC(=O)CC=C[C@@H](C)[C@@H](C=NO[C@H](C)c1cn([C@H](CO)Cc2ccccc2)nn1)NS(=O)(=O)c1ccc(C)cc1,0.608
8,CCOC(=O)[C@H](CC(C)C)NC(=O)CCC1CC(OC(=O)NCc2cccc3ccccc23)CC2(CCCC(COC(=O)NCC3CCCCC3)O2)O1 (stereo not given in full),-0.368
9,COc1cccc([C@H]2Oc3ccc(OC)cc3C(=NO[C@H](C)c3cn([C@H](CO)Cc4ccccc4)nn3)[C@@H]2O)c1,-0.181
10,CCOC(=O)[C@H](Cc1ccccc1)NC(=O)CCC1CC(OC(=O)NCCc2ccc(F)cc2)CC2(CCCC(COC(=O)NCCCN3CCCC3=O)O2)O1 (stereo not given in full),0.494
11,COC(=O)[C@H](C)NC(=O)CCC1CC(OC(=O)NCCc2ccc(F)cc2)CC2(CCCC(COC(=O)NCCC(C)C)O2)O1 (stereo not given in full),0.0069
12,O=C1C=C[C@@H](O)[C@@H]2[C@@H]3C(=O)N(c4ccc(F)cc4F)C(=O)[C@@H]3CC[C@@H]12,0.103
13,CCOC(=O)[C@H](CC(C)C)NC(=O)CCC1CC(OC(=O)NCc2cccc3ccccc23)CC2(CCCC(COC(=O)NCCCN3CCCC3=O)O2)O1 (stereo not given in full),0.205
14,CCOC(=O)[C@H](CC(C)C)NC(=O)CCC1CC(OC(=O)NCc2cccc3ccccc23)CC2(CCCC(COC(=O)NCCc3ccc(Cl)cc3)O2)O1 (stereo not given in full),0.218
15,CO[C@H]1COC(=O)CC=C[C@@H](C)[C@H](NS(=O)(=O)c2ccc(C)cc2)COC(=O)CCC[C@@H]1C,0.193
16,CC(=O)OC[C@H]1O[C@@H](ON=C(C)CCN2CCCc3nc(C)c(C)cc32)[C@H](OC(C)=O)[C@@H](OC(C)=O)[C@@H]1OC(C)=O,0.36
17,CCOC(=O)CCN1C(=O)[C@H]2[C@H]3[C@H](O)[C@H](O)CC(=NNC(=O)OCc4ccccc4)[C@@H]3CC[C@H]2C1=O,0.538
18,CC=CC1=C(CO)C(=O)[C@@H]2O[C@@H]2C1=O,-0.681
19,O=C1[C@H]2[C@H]3[C@H](O)[C@H](O)CC(=NOCc4ccccc4)[C@H]3CC[C@H]2C(=O)N1Cc1ccc2c(c1)OCO2,-0.175

row,Structure (SMILES),composite z-score
1,COC(=O)CC=C[C@@H](C)[C@@H](C=NOCC[C@@H]1C=C[C@H](OC(C)=O)[C@@H](COC(C)=O)O1)OC,0.222
2,O=C(NN=C1C[C@@H](O)[C@@H](O)[C@@H]2[C@@H]3C(=O)N(Cc4ccccc4)C(=O)[C@@H]3CC[C@@H]12)OCc1ccccc1,-0.0741
3,CO[C@H]1COC(=O)CCC[C@@H](C)[C@H](OC)COC(=O)[C@@H]2CCCN2C(=O)CC=C[C@@H]1C,-0.682
4,CCOC(=O)[C@H](CC(C)C)NC(=O)CCC1CC(OC(=O)NCc2ccc3c(c2)OCO3)CC2(CCCC(COC(=O)NCc3cccc(C(F)(F)F)c3)O2)O1 (stereo not given in full),0.201
5,CC(C)CON=C1C[C@@H](O)[C@@H](O)[C@@H]2[C@@H]3C(=O)N(c4ccc(F)cc4F)C(=O)[C@@H]3CC[C@H]12,0.436
6,CO[C@@H]1COC(=O)CC=C[C@@H](C)[C@@H]2C=C[C@H](O)[C@@H](COC(=O)CC=C[C@H]1C)O2,-0.649
7,CC(CCN1CCc2nc(-c3ccccc3)c(-c3ccccc3)cc2C1)=NOC[C@@H](O)COCc1ccco1,0.475
8,C[C@H]1CC[C@H]2C(=O)O[C@H](COc3ccc(C(C)(C)C)cc3)CN2[C@@H]1c1ccc(Br)cc1,0.189
9,CCC1=NOC(CCC2CC(OC(=O)NCc3cccc4c3OCO4)CC3(CCCC(COC(=O)NCCc4ccccc4OC)O3)O2)C1 (stereo not given),0.494
10,C=CC[C@@H]1C=C[C@H](ON=C2[C@H]3CCn4c(=O)n(-c5ccccc5)c(=O)n4[C@H]3[C@H](O)[C@@H]3O[C@H]23)[C@@H](CO)O1,-0.118
11,O=C1[C@H]2[C@H]3[C@H](O)[C@H](O)CC(=NOCc4ccccc4)[C@@H]3CC[C@H]2C(=O)N1C[C@@H]1CCCO1,0.205
12,CC(=O)OC[C@H]1O[C@H](C#Cc2ccccc2)C=C[C@@H]1OC(C)=O,-0.203
13,CCOC(=O)[C@H](CC(C)C)NC(=O)CCC1CC(OC(=O)NCCc2ccc(F)cc2)CC2(CCCC(COC(=O)NCCOc3ccccc3)O2)O1 (stereo not given in full),0.231
14,C#CCCCON=C1C[C@@H](O)[C@@H](O)[C@@H]2[C@@H]3C(=O)N(CC)C(=O)[C@@H]3CC[C@@H]12,-0.229
15,CC(C)=CCCC(C)=CCON=C1C[C@@H](O)[C@@H](O)[C@@H]2[C@@H]3C(=O)N(c4cccc(Oc5ccccc5)c4)C(=O)[C@@H]3CC[C@@H]12,1.58
16,O=C1[C@H]2[C@H]3[C@H](O)[C@H](O)CC(=NOC[C@@H](O)COCc4ccco4)[C@H]3CC[C@H]2C(=O)N1C[C@@H]1CCCO1,-0.173
17,CC(CCN1CCc2nc(-c3ccccc3)c(-c3ccccc3)cc2C1)=NOC[C@@H](O)[C@H]1O[C@@H]2OC(C)(C)O[C@@H]2[C@H]1O,0.182
18,CCOC(=O)[C@H](CC(C)C)NC(=O)CCC1CC(OC(=O)NCc2ccc3c(c2)OCO3)CC2(CCCC(COC(=O)NCCCN3CCCC3=O)O2)O1 (stereo not given in full),0.115
